IL2 activator: activates IL-2 in a cell-based reporter assay. activation, % (series mostly up to about 46 µM). IL-2 activation reporter assay, cell-based qHTS; stimulated with anti-CD3/CD4/CD28 beads; in transgenic mouse T cells. AID 652025. 360,000 tested, 0.065% active; in the data active means activation above about 50%; inconclusive means mostly about 30% to 49%; further: 0% is about no effect
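Unstimulated transgenic mouse T cells, 750 per well, received compound and, after 60 minutes, anti-CD3/anti-CD4 bead plus anti-CD28 stimulation. EGFP and DsRed were quantified after 18 hours.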
NPSR antagonist: blocks cAMP signaling of the human neuropeptide S receptor; 220,000 tested, 1% active; AID 1461; Potency, µM (doses to about 38.3 µM), without a hit: at the top dose activity change, negative = inhibition, usual class: inhibitors; CHO-NPSR cells, cAMP TR-FRET, antagonist mode; Q6W5P4; further: potency means the concentration at half of the fitted maximal effect; on the % scale 0 is the no-effect control and ±100 the full control effect; nearly all actives have a fitted effect of over 50% in size
ClpP mod: qHTS Assay for Activators of ClpP; ATP-dependent Clp protease proteolytic subunit (Bacillus subtilis (strain 168)), P80244; purified B. subtilis ClpP, FRET peptide cleavage, 20 min; Potency, µM (top dose mostly 57.5 µM), for the others: at the top dose activity change, negative = active; 340,000 tested, 1.9% active; AID 651965, 2013; active means well fitted falling curve with a large enough effect; inconclusive means small, poorly fitted or top-dose-only effect; inactive means no such curve, though single readings can be large or run the other way; further: potency means the concentration at half of the fitted maximal effect; the source files actives as falling curves though it sought activators and does not explain the sign; nearly all actives have a fitted effect of over 65% in size
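Buffer: 100 mM Tris/HCl pH8, 100 mM KCl, 0.05% low protease BSA, 2.5% glycerol, 0.01% Tween-20. ClpP 10 microg/mL final; 20 min RT; delta FRET normalized to ADEP and DMSO controls.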
PKM2 activator: PKM2 (human) enzyme activation | Potency, µM (top dose mostly 57.5 µM), for the others: top-dose activation, most hits filed as activators | 260,000 tested, 0.34% active | P14618 | purified PKM2, Kinase-Glo ATP luminescence, activation; response scale: 0% is enzyme alone, no compound; further: potency means the concentration at half of the fitted maximal effect; on the % scale 0 is the no-effect control and ±100 the full control effect; nearly all actives have a fitted effect of over 55% in size
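Purified hPK-M2 (>95% pure) converted ADP (0.1 mM final) to ATP with 0.5 mM PEP in 50 mM imidazole pH7.2, KCl, MgCl2, Tween 20, BSA; 1 h at room temperature. ATP detected by Kinase-Glo luminescence.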
* = called active by the depositor; ? = inconclusive; / = no result given; ! = repeats disagree; [ ] = another dose, or the depositor's remark. A selection: hits, their analogues and other compounds. The true share with any hit is near 2%. Unless noted, the call rests on the fitted dose curve; in most records, active means well fitted curve in the direction sought with a large enough effect; inconclusive means small, poorly fitted or top-dose-only effect, or another doubt; inactive means no such curve, though single readings can be large; an effect the other way counts as inactive or inconclusive.

SMILES	IL2 activator	NPSR antagonist	ClpP mod	PKM2 activator
COc1ccc(NC(=O)CSc2nc3ccccc3nc2Cc2ccc(C)cc2)cc1Cl	/	/	-1%	/
Cc1noc(C)c1CSCC(=O)Nc1ccc(S(C)(=O)=O)cc1	1	/	-2%	/
Cc1ccc2nc(/C(C#N)=C\c3ccc([N+](=O)[O-])o3)[nH]c2c1	9	10µM*	0%	-5%
COc1ccc(-c2nc(CS(=O)CC(=O)NCCCN3CC(C)CC(C)C3)c(C)o2)cc1OC (stereo unspecified)	-1	-2%[46.1 µM]	28µM*	1%
CCCCn1c(N)c(N(CCC(C)C)C(=O)c2[nH]c(C)c(C(=O)OCC)c2C)c(=O)[nH]c1=O	2	/	18µM*	/
Cc1ccc(OCCC(=O)OCC(=O)NNC(=O)c2ccccc2)cc1	0	/	25µM*	/
O=C(Nc1ccc2nc(SCCOc3ccccc3Cl)sc2c1)c1cccs1	/	/	11µM*	/
CN(C)S(=O)(=O)c1cccc(NC(=O)c2cc(-c3cccs3)nc3ccccc23)c1	0	2%	16µM*	-5%
COc1ccc(-c2nc(SCC(=O)NCc3ccco3)c(-c3ccccc3)[nH]2)cc1OC	-2	-8%[46.1 µM]	?	5%
O=C(CSc1nnc(CNC(=O)c2ccccc2)o1)NCc1ccccc1Cl	-3	/	32µM*	4%
COc1ccccc1C(=O)NCCC(=O)NCc1cccnc1	0	/	-1%	/
Cn1c2ccc(F)cc2c2nnc(SCC(=O)Nc3cccc(O)c3)nc21	1	/	/	0.32µM*
CC(NC(=O)NNC(=O)c1ccncc1)(C(F)(F)F)C(F)(F)F	-1	13%	/	?
Fc1ccccc1CSc1ncnc2c1ncn2C1CCCCO1 (stereo unspecified)	-1	/	/	/
CC(=O)O[C@]1(C(C)=O)CC[C@H]2[C@@H]3C=C(Cl)C4=CC(=O)CC[C@]4(C)[C@H]3CC[C@@]21C	-1	5µM*	1%	-3%
O=C(COC(=O)c1ccc(NS(=O)(=O)c2cccs2)cc1)NCc1ccco1	2	-14%	-1%	14µM*
CC12CCC(C)(c3nc4ccccc4nc31)C2(C)C	-1	-6%	/	-8%
CC(C)(C)c1ccc(/C=C/C(=O)c2ccc(NC3=NCCCS3)cc2)cc1	-1	7.9µM*	-4%	4%
Cc1csc(SCC(=O)c2ccc(S(=O)(=O)N3CCOCC3)cc2)n1	-3	-15%[46.1 µM]	1%	28µM*
O=C(Nc1ccc2nc(SCC(=O)N3CCc4ccccc43)sc2c1)c1cccc(F)c1	/	/	4%	/
O=C(c1cccnc1)n1nc(NCc2ccccc2)nc1NCc1ccccc1	0	4%	/	7%
COc1ccc(NC(=O)/C(Cl)=C(/Cl)S(=O)Cc2ccc(Cl)cc2)cn1 (stereo unspecified)	-5	7.9µM*	/	?
O=C(Nc1ccc2c(c1)OCCO2)C1C(=O)Nc2ccccc2C(=O)N1C1CCCCC1 (stereo unspecified)	0	/	-4%	/
CCOc1ccc(Nc2oc(-c3ccc(Cl)cc3)nc2C#N)cc1	2	-21%[46.1 µM]	?	0%
COc1cc2c3nnc(-c4ccc(F)cc4)c-3cn(Cc3cccc(C)c3)c2cc1OC	218*	-17%[46.1 µM]	-15%	9%
SMILES	IL2 activator	NPSR antagonist	ClpP mod	PKM2 activator
O=C1CC2(CCN(C(=O)c3ccccc3Br)CC2)Oc2ccccc21	-5	/	28µM*	/
CCOCCCN(C(=O)c1snc(C(N)=O)c1N)C(C(=O)NCCC(C)C)c1ccc(F)cc1 (stereo unspecified)	0	/	?	4%
CCOC(=O)c1ccc(Cl)c(NC(=O)c2ccc(-c3ccccc3)cc2)c1	1	27%[46.1 µM]	-1%	-5%
CCn1cc(C(=O)NC2CC3CCC2C3)c(=O)c2ccc(C)nc21 (stereo unspecified)	/	-11%[46.1 µM]	/	3%
CCCS(=O)(=O)N1CCCC(C(=O)NC2CCCCC2)C1 (stereo unspecified)	0	0%[46.1 µM]	0%	-9%
CCOc1ccc(S(=O)(=O)NCC2CCCO2)c2cccnc12 (stereo unspecified)	2	2%[46.1 µM]	40µM*	3%
Cc1ccc2nsnc2c1S(=O)(=O)N1CCN(C(=O)C2CCCO2)CC1 (stereo unspecified)	0	-7%[46.1 µM]	-2%	10%
Cc1[nH]nc2c1-c1nc3ccccc3nc1C(C)(C)C2	-4	-15%[46.1 µM]	14µM*	1%
CC(C)(Oc1ccc(Cl)cc1)C(=O)Nc1ccc2oc(-c3ccncc3)nc2c1	0	?	28µM*	2%
Cc1ccc2cc(C#N)c(SCC(=O)NNC(=O)Cc3ccccc3)nc2c1	4	7.9µM*	28µM*	1%
Cc1cccc(CSc2ncnc3c2cnn3Cc2ccccc2)c1	-4	-21%[46.1 µM]	-3%	?
O=C(COC(=O)c1n[nH]c2ccccc12)NC1CCCCC1	1	/	-2%	/
COc1cc(O)c(C(CCN2CCN(c3ccccc3)CC2)c2cc(OC)c(OC)c(OC)c2)c(OC)c1 (stereo unspecified)	0	5µM*	0%	-5%
COc1ccccc1C1/C(=C(/O)c2ccc(C)cc2)C(=O)C(=O)N1CC(C)O (stereo unspecified)	1	6%[46.1 µM]	28µM*	-2%
O=C1CC/C=C\C[C@@H](CC(=O)N(CCO)Cc2ccccc2)C(=O)N[C@H](Cc2ccccc2)CO1	0	/	-1%	/
Cc1ccc(OCCNC(=O)c2ccco2)cc1C	0	9%[46.1 µM]	-1%	-1%
O=C(Cc1ccccc1)Nc1cccc(-c2nc3cccnc3s2)c1	/	/	35µM*	/
Cc1cc(C)n2cc(CSc3nnnn3-c3ccccc3)nc2n1	-1	-27%[46.1 µM]	-18%	8.9µM*
COc1ccc2[nH]c(=O)c(CN(C(=O)NC3CCCCC3)C3CCCC3)cc2c1	-3	-15%[46.1 µM]	34%	-2%
c1ccc(CCOn2ccnc2)cc1	-4	/	-5%	/
Cc1ccccc1NC1=NC(=S)N(c2ccccc2)C12CCCCC2	1	-52%	28µM*	6%
N#Cc1c(/N=C/c2ccc(-c3ccc(C(=O)O)c(Cl)c3)o2)sc2c1CCCC2	1	/	35µM*	/
COc1ccc(N2CCN(C(=O)c3ccccc3NS(=O)(=O)c3ccc(C)cc3)CC2)cc1	-4	/	13µM*	-3%
COc1ccc(/C=N/NC(=O)c2cccnc2)cc1CSc1nc2ccccc2s1	-2	?	-20%	-12%
CCc1nc2ccc(C(=O)NCCOc3ccc(OC)cc3)cn2c1N(C)Cc1ccc(OC)cc1	-1	/	-3%	/
SMILES	IL2 activator	NPSR antagonist	ClpP mod	PKM2 activator
COc1ccccc1N1CCN(CC(O)COc2ccc(S(=O)(=O)N3CCOCC3)cc2)CC1 (stereo unspecified)	-2	0%[46.1 µM]	-1%	6%
Cc1nc(N)c(C#N)c(-c2ccc3c(c2)OCO3)c1C	1	/	-3%	-8%
CN(Cc1ccccc1)C(=O)c1cc2c(s1)-c1ccc(Cl)cc1SC2	/	/	25µM*	/
Cc1cn2c(=O)cc(COc3cccc(NC(=O)c4ccc(C(C)(C)C)cc4)c3)nc2s1	/	/	28µM*	/
CCN(CC)c1ccc(/C=N/NC(=O)Cc2cccs2)cc1	-2	-21%[46.1 µM]	28µM*	-2%
c1cncc(-c2nc(NCC3COc4ccccc4O3)c3ccccc3n2)c1 (stereo unspecified)	-2	?	-15%	4%
